Assay outcomes deposited in PubChem by National Center for Advancing Translational Sciences (NCATS).
This is a sample that favours compounds with a hit; in the whole collection about 9.5% have one here.
RE007 growth inh: less growth of the S. pombe RE007 Vpr strain; S. pombe RE007 Vpr strain, BacTiter-Glo ATP luminescence, 24 h; Potency, µM (top dose mostly 92.2 µM), inactives show at the highest dose activity change, negative = less growth, usual class: inhibitors; 360,000 compounds, 0.21% hits; active = well fitted falling curve with a large enough effect; inconclusive = small, poorly fitted or top-dose-only effect; inactive = no such curve, though single readings can be large or run the other way; note: potency is the fitted concentration of half-maximal effect; % is set by controls: 0 for no effect and ±100 for the full control effect; nearly all actives have a fitted effect of over 50% in size
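Fission yeast strain RE007, carrying one chromosomally integrated HIV-1 vpr copy, was seeded at OD 0.01 in PMG+AL medium with 23 nL pinned compound. After 24 h at 30 °C and 99% humidity, viability was read by BacTiter-Glo luminescence.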
Pf growth 96h: inhibits malaria parasite growth, 96 h | AID 504834 | P. falciparum luciferase reporter growth, 96 h | 320,000 compounds, 6.9% hits | Potency, µM (highest dose often 28.7 µM), inactives show top-dose activity change, negative = inhibition, hits mostly inhibitors; active = well fitted inhibition curve with a large enough effect; inconclusive = small, poorly fitted or top-dose-only effect, or another doubt; inactive = no such curve, though single readings can be large or run the other way; note: potency is the fitted concentration of half-maximal effect; % is set by controls: 0 for no effect and ±100 for the full control effect
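Compounds incubated with erythrocytes infected by luciferase-expressing P. falciparum (2% hematocrit, 0.05% parasitemia final) for 96 hours, 37 C in 5% CO2. Growth inhibition scored as decreased luciferase luminescence.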
NS1 inh: influenza NS1 inhibition; Potency, µM (top dose mostly 46.1 µM), for inactives: top-dose activity, positive = more growth; 270,000 compounds, 0.4% hits; AID 2326; note: potency is the fitted concentration of half-maximal effect; actives are rising curves; nearly all actives have a fitted effect of over 50% in size
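In this qHTS, NS1 from influenza A is expressed in budding yeast, where it slows growth. Cells are switched from glucose to 2% galactose medium (pH 6.0, -URA), treated with compound, and growth recovery is read at OD600.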
Pf growth 48h: inhibits P. falciparum growth in the first generation, 48 h; P. falciparum luciferase growth in erythrocytes, 48 h; Potency, µM (doses to about 28.7 µM), without a hit: top-dose activity change, negative = inhibition, actives largely listed as inhibitors; 310,000 compounds, 5.9% hits; AID 504832; active = well fitted inhibition curve with a large enough effect; inconclusive = small, poorly fitted or top-dose-only effect, or another doubt; inactive = no such curve, though single readings can be large or run the other way; note: potency is the fitted concentration of half-maximal effect; % is set by controls: 0 for no effect and ±100 for the full control effect
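A one-generation exposure of luciferase-tagged malaria parasites in RPMI 1640/Albumax erythrocyte culture, 37 C and 5% CO2. Inhibition is inferred from decreased luminescence after adding detection reagent.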
SARS PLP yeast: blocks SARS-CoV papain-like protease in a yeast assay | 330,000 compounds, 0.19% hits | AID 485353 | S. cerevisiae expressing SARS-CoV PLpro, growth rescue | Potency, µM (top dose mostly 32.9 µM), inactives show top-dose activity, positive = growth rescue, hits mostly activators; note: potency is the fitted concentration of half-maximal effect; 0% is about no effect; nearly all actives have a fitted effect of over 55% in size
NS1 inh valid: validation of influenza NS1 protein function inhibitors. activity change, negative = inhibition, % at 32.9 µM. shares compounds with NS1 inh. 1,400 tested, under 10 active. influenza NS1 function cell assay, 15-point titration; note: 0% is about no effect
Flu PR8 replic: influenza virus titer reduction, NS1 project | shares compounds with NS1 inh | MDCK infected influenza A/PR/8/34, virus titer TCID50; active compounds read low | virus titer (log TCID50), log10 TCID50 at 5 µM | 95 compounds, 30% hits | AID 504647; call rule not given here
The depositor's hits bear a star; ? = inconclusive; / = no result shown; ! = not confirmed by another sample. Unless noted, calls come from the whole dose curve.

SMILES	RE007 growth inh	Pf growth 96h	NS1 inh	Pf growth 48h	SARS PLP yeast	NS1 inh valid	others
Cc1ccc(C(=O)CSc2nc(O)cc(=O)[nH]2)cc1C	-5%	?	7.9µM*	0%	10%	?
Cc1cc(N2CCOCC2)nc2ccc(NC(=O)CCC(=O)N3CCC(C)CC3)cc12	-8%	31%	5.6µM*	-18%	-1%	?
O=C1C2CCCN2C(c2cccnc2)N1c1cccc(Cl)c1 (stereo not drawn)	1%	1%	3.5µM*	/	2%	-9
Cc1cc(C)n(-c2nc3c(c(=O)[nH]c(=O)n3C)n2C)n1	6%	0%	6%	38%	-3%	/
Cn1c(=O)[nH]c(=O)c2c1nc(Br)n2CC(O)COc1ccccc1 (stereo not drawn)	-3%	-6%	7.1µM*	/	18%	-2
CC(=O)NS(=O)(=O)c1ccc(NC(=O)c2cc(-c3ccc(C)cc3)nc3ccccc23)cc1	11%	7%	8.9µM*	25%	23%	5
O=C(c1ccc(OC2CCN(Cc3ccccn3)CC2)cc1)N1CCCCO1	2%	12%	-5%	-10%	1%	/
COc1ccc(/C=C(/NC(=O)c2ccccc2)C(=O)N2CCOCC2)cc1OC	10%	4%	?	4%	0%	3
COc1ccc(-c2noc(CCC(=O)O)n2)cc1	-11%	?	3.5µM*	0%	?	-30
Cc1cccc(NC(=O)c2cc(NC(=O)c3ccccc3)ccc2N2CCCCC2)c1	-1%	-4%	?	/	-2%	2	Flu PR8 replic=8.5
COc1ccc(CN(C)c2ncnc3sccc23)c(OC)c1OC	43%	?	-2%	13µM*	2%	/
NNC(=O)CN1C(c2ccccc2Br)=Nc2ccc(Br)cc2C1c1ccccc1 (stereo not drawn)	1%	?	4.5µM*	?	16%	-2	Flu PR8 replic=8.3
O=C(COc1ccc(F)cc1Cl)Nc1cc(S(=O)(=O)N2CCOCC2)ccc1N1CCCCC1	3%	2.1µM*	3.5µM*	4.1µM*	-1%	-36
Cn1c(SCC(=O)N2CCN(S(=O)(=O)c3ccccc3)CC2)nc2ccccc21	9%	?	-12%	?	-5%	/
O=C(Nc1nnc2n1CCS2)c1ccco1	-8%	14%	?	9%	9%	9
COc1ccc(-c2[nH]c3ccccc3c2SCCNC(=O)c2cc3ccccc3oc2=O)cc1	11%	9.3µM*	10µM*	-19%	7%	2
COc1ccc(NC(=O)CSCC(=O)N(C)CCOc2ccc(Cl)cc2)cc1	-19%	?	/	?	-3%	/
Cc1ccc(-c2csc(N)n2)s1	-21%	174%	?	90%	-21%	-33
CCSc1nnc(SCC(=O)NC2CCCCC2)s1	0%	17%	/	3%	-1%	/
C=CCN1CCc2cccc3c2C1Cc1ccc(O)c(O)c1-3 (stereo not drawn)	/	/	11µM*	/	/	-20
Cc1cccc(NS(=O)(=O)c2cccc(C(=O)Nc3cccc(C(=O)O)c3)c2)c1	7%	0%	2.2µM*	160%	-1%	31
O=C(CSc1nc(-c2ccccc2)c(-c2ccccc2)[nH]1)N1CCN(S(=O)(=O)c2ccccc2)CC1	-7%	?	3.5µM*	/	9%	12
COC(=O)c1ccccc1NC(=O)C1CCCCC1C(=O)O (stereo not drawn)	-2%	?	5µM*	7%	2%	3
COc1ccccc1C(=O)NC(=O)CSc1nnnn1C	3%	/	/	/	1%	/
COc1ccc(-n2c(-c3ccc(Br)cc3)n[nH]c2=S)cc1	3%	-12%	?	-16%	-2%	/
SMILES	RE007 growth inh	Pf growth 96h	NS1 inh	Pf growth 48h	SARS PLP yeast	NS1 inh valid	others
CCN(CC)c1ccc(C=C(c2nnnn2-c2ccccc2)c2nnnn2-c2ccccc2)cc1	4%	34%	7.9µM*	?	7%	15
CCN1C(=O)[C@H]2[C@@H](c3ccc(-c4ccc(F)cc4)c(OC)c3)N3CCCC[C@@]3(C(=O)OC)[C@H]2C1=O	-16%	/	/	/	-1%	/
Cc1ccc2nc(-c3ccccc3)cc(C(=O)N3CCN(S(=O)(=O)c4c(C)noc4C)CC3)c2c1	5%	10µM*	/	12µM*	4%	/
CC(C)NS(=O)(=O)c1ccc(CCC(=O)Nc2cc(Cl)ccc2Oc2ccccc2)cc1	-9%	?	10%	/	11%	/
COC(=O)[C@@]1(Cc2ccc(F)cc2)[C@H]2c3cc(C(=O)N4CCCC4)n(CCc4ccc(O)c(O)c4)c3C[C@H]2CN1C(=O)c1ccccc1	/	5.9µM*	8.9µM*	?	7%	4
Cc1c(Cl)cnc(NC(=O)COC(=O)c2cccc(S(=O)(=O)N3c4ccccc4CC3C)c2)c1Cl (stereo not drawn)	-6%	5%	11µM*	2%	9%	-13
O=C1CCC(C(=O)N2CCCCCC2)CN1CCc1ccc(Cl)cc1 (stereo not drawn)	29%	-16%	2µM*	8%	6%	-14
CN(C)c1ccc(N=Nc2ccccc2C(=O)OCC(=O)NCC2CCCCC2)cc1	8%	0%	15%	?	-13%	/
COc1ccccc1/C=C1\CCCC2=C1Nc1nnnn1C2c1ccccc1OC (stereo not drawn)	/	-20%	?	?	15%	?	Flu PR8 replic=8.5
CCOc1ccc(C2=Nc3ccccc3C(c3ccc(N4CCOCC4)cc3)=NN2)cc1	-2%	?	?	?	-9%	19	Flu PR8 replic=7.5*
C[C@]12CCC(=O)C=C1CC[C@@H]1C2[C@@H](O)C[C@@]2(C)[C@H]1CC[C@]2(O)C(=O)CO (stereo partly drawn)	/	/	-6%	/	/	/
CC(/C=C/c1ccc(N(C)C)cc1)=N/N=C1/NC(=O)CC(C(=O)Nc2ccc(Cl)cc2)S1 (stereo not drawn)	-9%	-3%	10µM*	55%	-33%	-14
COc1cc(/C=N/NC(=O)c2ccc3nc[nH]c3c2)cc(OC)c1OC	-3%	?	1%	?	0%	/
CCOc1cc2[nH]c(=O)n(CC3CCC(C(=O)NCCCOC)CC3)c(=O)c2cc1OCC (stereo not drawn)	-11%	-5%	8.9µM*	19%	4%	9
O=[N+]([O-])c1ccc(NN=Cc2ccc(O)cc2O)nc1	4%	/	/	/	/	/
Cc1ccc(S(=O)(=O)Nc2cccc(C(=O)N3CCC(C(N)=O)CC3)c2)cc1	1%	-6%	/	-11%	-3%	/
O=C(NNC(=S)NC1CCCCC1)c1cccs1	18%	6%	2.5µM*	63%	?	11
COc1ccc2[nH]c(=O)c(CNc3cccc(C)c3)cc2c1	0%	?	2.8µM*	?	6%	0
